Source: PubChem BioAssay (Tox21)
Records with an inconclusive call do not appear. Calls of active or inactive are those of the source. Unless noted, calls come from the whole dose curve.

Assays:
[1] = target: Gonadotropin-releasing hormone receptor (Homo sapiens) (UniProt P30968); assay: Human gonadotropin-releasing hormone receptor (GnRHR) small molecule agonists, calcium flux assay in GnRHR-HEK293 cells (AID 1920063); note: nearly all actives have a fitted effect of over 35% in size
How it was run: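 Calcium flux, agonist mode, human GnRHR stably integrated in HEK293; dye 1 h at 37 C before compound; Ex/Em=480/540 kinetic read, 3 min; 15 concentrations, triplicate.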

[2] = target: KiSS-1 receptor (Homo sapiens) (UniProt Q969F8); assay: Human kisspeptin (KISS1R) small molecule agonists, calcium flux assay in KISS1R-HEK293 cells (AID 1920064; active = well fitted activation curve with a large enough effect in the repeat runs)
How it was run: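 Triplicate 15-concentration series were applied to dye-loaded human KISS1R HEK293 cells, and agonist-evoked calcium fluorescence was captured for 3 min.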

[3] = G protein-coupled receptor (GPCR) small molecule agonists, calcium flux assay: HEK293 wild type cell line counter screen (AID 1920065); note: potency is the fitted concentration of half-maximal effect
How it was run: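 Non-specific calcium responders were flagged by adding DMSO-dissolved compounds to dye-loaded cells and reading 480/540 nm fluorescence each second for 3 min; ATP served as positive control.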

[4] = p53 small molecule agonists, cell-based qHTS assay with human liver microsomes (AID 1963577)
How it was run: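 Fluorescence of the beta-lactamase reporter in p53RE-bla cells, detected with LiveBLAzer substrate (2 h, room temperature, dark), served as the read-out after 16 h compound exposure at 37 C with human liver microsomes and NADPH, each 0.5 mg/mL final.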

[5] = p53 small molecule agonists, cell-based qHTS assay with rat liver microsomes (AID 1963578)
How it was run: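 Cells carrying a p53 response element–beta-lactamase reporter were plated and rested 5 h, then dosed with compound in DMSO plus rat liver microsomes and NADPH, each at 0.5 mg/mL final. After 16 h at 37 C, LiveBLAzer substrate was added for 2 h.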

[6] = p53 small molecule agonists, cell-based qHTS assay with human liver microsomes: qHTS cell viability counter screen (AID 1963579); note: nearly all actives have a fitted effect of over 45% in size
How it was run: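 Cytotoxicity counter screen: p53RE-bla, 4,000 cells/well; 5 h settle, 37 C/5% CO2; cpd + HLM 0.5 mg/mL + NADPH 0.5 mg/mL (final); 16 h, 37 C; CellTiter-Glo, 30 min RT, luminescence.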

[7] = p53 small molecule agonists, cell-based qHTS assay (AID 1963582; active = well fitted activation curve with a large enough effect in the signal ratio in the repeat runs, not every such curve was filed as active; the % refers to the signal ratio)
How it was run: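 Beta-lactamase reporter cells (p53RE-bla) treated with compounds for 16 h at 37 C; FRET substrate, 2 h, room temperature; fluorescence intensity.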

[8] = target: 5-hydroxytryptamine receptor 2A (Homo sapiens) (UniProt P28223); assay: 5-hydroxytryptamine receptor 2A (HTR2A) small molecule antagonists, cell-based qHTS assay (AID 1963586); note: nearly all actives have a fitted effect of over 45% in size; note: potency is the fitted concentration of half-maximal effect
How it was run: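 CHO cells stably expressing human HTR2A were plated for 18 h at 37 C, then loaded with calcium dye for 1 h. Compounds were preincubated 5 min at room temperature before DOI (4 nM solution) was added. Kinetic fluorescence was read for 3 min.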

[9] = target: 5-hydroxytryptamine receptor 2A (Homo sapiens) (UniProt P28223); assay: 5-hydroxytryptamine receptor 2A (HTR2A) small molecule agonists, cell-based qHTS assay (AID 1963587); note: nearly all actives have a fitted effect of over 30% in size; note: potency is the fitted concentration of half-maximal effect
How it was run: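 Kinetic calcium-flux fluorescence (2 min, 1 sec intervals) after compound addition in agonist mode. HTR2A-CHO cells were cultured 18 h, then dye-loaded 1 h at 37 C.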

[10] = target: Muscarinic acetylcholine receptor M1 (Homo sapiens) (UniProt P11229); assay: Cholinergic receptor muscarinic 1 (CHRM1) small molecule antagonists, cell-based qHTS assay (AID 1963588); note: nearly all actives have a fitted effect of over 40% in size; note: potency is the fitted concentration of half-maximal effect
How it was run: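 Compounds were tested at 15 concentrations in three independent runs. Dye-loaded CHRM1-CHO cells were exposed 5 min at room temperature before stimulation by acetylcholine added at 50nM. Intracellular calcium was read kinetically on FDSS for 3 min.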

[11] = target: Muscarinic acetylcholine receptor M1 (Homo sapiens) (UniProt P11229); assay: Cholinergic receptor muscarinic 1 (CHRM1) small molecule agonists, cell-based qHTS assay (AID 1963589); note: nearly all actives have a fitted effect of over 35% in size
How it was run: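 qHTS, 15-point titration, 3 independent runs: compounds pin-transferred onto dye-loaded CHRM1-CHO cells (human M1), calcium fluorescence followed every second to detect agonism.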

[12] = cAMP Responsive Elements (CRE) small molecule antagonists, cell-based qHTS assay (AID 1963591; active = well fitted inhibition curve with a large enough effect in the signal ratio in the repeat runs, not every such curve was filed as active; the % refers to the signal ratio; note: potency is the fitted concentration of half-maximal effect)
How it was run: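 Fluorescence intensity from cleaved LiveBLAzer B/G substrate (2 h, room temperature) quantified CRE-bla activity in HEK 293T cells exposed 3 h to compound with 0.25 uM final NKH477.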

[13] = target: Beta-2 adrenergic receptor (Homo sapiens) (UniProt P07550); assay: Adrenergic beta2 receptor (ADRB2) small molecule antagonists, cell-based qHTS assay (AID 1963592); note: series mostly up to about 92 µM; nearly all actives have a fitted effect of over 50% in size
How it was run: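 Assay format: CHO-ADRB2 cells, 18-20hr seeding at 37C/5% CO2, then compound plus 1nM isoproterenol agonist mix for 0.5hr RT. Homogeneous time-resolved fluorescence cAMP detection after 1hr, expressed as 665/615 nm ratio.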

[14] = target: D(2) dopamine receptor (Homo sapiens) (UniProt P14416); assay: Dopamine D2 receptor (DRD2) small molecule agonists, cell-based qHTS assay (AID 1963594); note: nearly all actives have a fitted effect of over 35% in size
How it was run: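 cAMP accumulation in DRD2-HEK293 cells measured by HTRF after 1 h detection; compounds added 10 min before NKH477 (200nM […]) forskolin-analogue stimulation, 30 min at room temperature, with Ro20-1724 present at 0.1 mM final.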

[15] = target: D(2) dopamine receptor (Homo sapiens) (UniProt P14416); assay: Dopamine D2 receptor (DRD2) small molecule antagonists, cell-based qHTS assay (AID 1963595; active = well fitted inhibition curve with a large enough effect in the signal ratio in the repeat runs, with a control signal flat; the % refers to the signal ratio)
How it was run: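 In this cell-based antagonist screen, compounds act for 10 min at room temperature before a 30 min challenge with 12 nM quinpirole and 200 nM NKH477. cAMP is quantified by HTRF competition in DRD2-HEK293 cells containing 0.1 mM Ro20-1724.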

[16] = p53 small molecule agonists, cell-based qHTS assay with rat liver microsomes: qHTS cell viability counter screen (AID 1963580); note: nearly all actives have a fitted effect of over 45% in size; note: potency is the fitted concentration of half-maximal effect
How it was run: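 Cytotoxicity counter screen: intracellular ATP read by CellTiter-Glo luminescence in the p53 reporter wells. HCT-116 p53RE-bla cells were treated for 16 h at 37 C alongside rat liver microsomes and NADPH, each 0.5 mg/mL final.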

[17] = p53 small molecule agonists, cell-based qHTS assay: qHTS cell viability counter screen (AID 1963581); note: nearly all actives have a fitted effect of over 45% in size
How it was run: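 Multiplexed with the reporter read, a CellTiter-Glo step (30 min, room temperature) gauges ATP-based viability of HCT-116 p53RE-bla cells after 16 h compound incubation at 37 C.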

[18] = cAMP Responsive Elements (CRE) small molecule agonists, cell-based qHTS assay (AID 1963590)
How it was run: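 Quantitative HTS for CRE agonists: HEK 293T CRE-bla cells, overnight plating, 3 h compound incubation at 37 C/5% CO2, then 2 h room-temperature LiveBLAzer B/G FRET substrate loading.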

[19] = target: Beta-2 adrenergic receptor (Homo sapiens) (UniProt P07550); assay: Adrenergic beta2 receptor (ADRB2) small molecule agonists, cell-based qHTS assay (AID 1963593);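 note: CHO cells stably overexpressing human ADRB2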
How it was run: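 CHO cells stably over-expressing ADRB2 were plated overnight at 37C, then dosed with compounds plus a stimulation mix containing 100uM IBMX and 25uM Ro-20-1724 for 0.5hr at room temperature. cAMP was measured by HTRF competition, 1hr.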
% is set by controls: 0 for no effect and ±100 for the full control effect.

Sequence of Gonadotropin-releasing hormone receptor (Homo sapiens) (P30968 whole entry, looked up): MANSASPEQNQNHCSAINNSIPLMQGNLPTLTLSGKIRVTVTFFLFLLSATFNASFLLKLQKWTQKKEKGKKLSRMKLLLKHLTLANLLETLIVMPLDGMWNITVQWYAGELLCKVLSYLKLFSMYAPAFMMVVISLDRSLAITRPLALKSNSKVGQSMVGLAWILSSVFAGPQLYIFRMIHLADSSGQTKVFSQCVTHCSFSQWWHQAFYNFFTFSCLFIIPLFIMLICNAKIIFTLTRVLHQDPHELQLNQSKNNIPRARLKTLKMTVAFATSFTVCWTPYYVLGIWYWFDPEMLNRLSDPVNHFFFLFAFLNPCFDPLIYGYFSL
Sequence of 5-hydroxytryptamine receptor 2A (Homo sapiens) (P28223 whole entry, looked up): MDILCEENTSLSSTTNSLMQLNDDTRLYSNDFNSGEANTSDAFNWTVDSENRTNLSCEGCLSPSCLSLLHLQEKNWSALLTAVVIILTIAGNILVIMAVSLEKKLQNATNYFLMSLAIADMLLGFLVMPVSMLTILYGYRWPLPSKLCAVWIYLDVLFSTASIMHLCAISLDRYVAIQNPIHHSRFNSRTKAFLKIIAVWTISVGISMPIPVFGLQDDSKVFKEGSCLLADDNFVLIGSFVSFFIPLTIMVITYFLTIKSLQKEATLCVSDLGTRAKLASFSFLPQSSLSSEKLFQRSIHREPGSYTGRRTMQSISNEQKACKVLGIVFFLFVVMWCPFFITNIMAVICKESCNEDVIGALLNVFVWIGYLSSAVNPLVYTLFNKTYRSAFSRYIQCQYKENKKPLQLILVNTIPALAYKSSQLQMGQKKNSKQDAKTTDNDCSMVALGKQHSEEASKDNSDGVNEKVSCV
Sequence of Beta-2 adrenergic receptor (Homo sapiens) (P07550 whole entry, looked up): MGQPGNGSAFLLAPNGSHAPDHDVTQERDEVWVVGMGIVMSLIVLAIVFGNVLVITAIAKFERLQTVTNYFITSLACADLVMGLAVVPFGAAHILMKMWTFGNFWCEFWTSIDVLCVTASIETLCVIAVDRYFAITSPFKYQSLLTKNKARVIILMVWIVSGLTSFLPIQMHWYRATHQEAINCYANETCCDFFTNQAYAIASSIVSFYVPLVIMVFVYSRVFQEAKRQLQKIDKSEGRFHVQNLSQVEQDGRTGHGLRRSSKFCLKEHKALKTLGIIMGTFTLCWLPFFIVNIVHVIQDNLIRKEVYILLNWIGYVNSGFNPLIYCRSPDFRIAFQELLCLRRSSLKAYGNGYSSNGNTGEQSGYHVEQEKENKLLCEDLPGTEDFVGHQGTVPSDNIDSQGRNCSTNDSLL
Sequence of Muscarinic acetylcholine receptor M1 (Homo sapiens) (P11229 whole entry, looked up): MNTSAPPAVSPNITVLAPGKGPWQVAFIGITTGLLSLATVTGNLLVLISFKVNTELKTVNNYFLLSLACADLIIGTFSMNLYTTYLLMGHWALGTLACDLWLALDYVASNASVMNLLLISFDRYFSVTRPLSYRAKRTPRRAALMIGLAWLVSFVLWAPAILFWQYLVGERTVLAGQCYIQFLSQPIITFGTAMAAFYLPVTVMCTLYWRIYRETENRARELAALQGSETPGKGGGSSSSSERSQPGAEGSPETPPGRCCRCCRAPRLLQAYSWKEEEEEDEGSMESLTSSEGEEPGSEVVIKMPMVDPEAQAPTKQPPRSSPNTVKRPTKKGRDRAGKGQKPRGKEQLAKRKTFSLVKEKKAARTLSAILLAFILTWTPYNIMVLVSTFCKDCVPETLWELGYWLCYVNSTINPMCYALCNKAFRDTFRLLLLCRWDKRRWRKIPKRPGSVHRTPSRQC
Sequence of D(2) dopamine receptor (Homo sapiens) (P14416 whole entry, looked up): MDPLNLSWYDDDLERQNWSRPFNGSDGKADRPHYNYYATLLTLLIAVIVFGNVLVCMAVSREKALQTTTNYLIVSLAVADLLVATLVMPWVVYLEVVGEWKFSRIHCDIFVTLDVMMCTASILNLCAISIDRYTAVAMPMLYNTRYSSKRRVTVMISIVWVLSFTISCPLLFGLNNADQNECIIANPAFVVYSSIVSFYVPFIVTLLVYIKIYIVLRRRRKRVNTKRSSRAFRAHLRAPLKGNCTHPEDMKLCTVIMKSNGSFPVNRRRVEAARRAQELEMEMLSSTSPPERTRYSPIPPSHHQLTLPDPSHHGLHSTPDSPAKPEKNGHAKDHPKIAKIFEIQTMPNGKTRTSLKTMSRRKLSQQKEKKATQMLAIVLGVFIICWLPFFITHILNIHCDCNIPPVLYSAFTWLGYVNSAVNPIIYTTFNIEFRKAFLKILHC
Sequence of KiSS-1 receptor (Homo sapiens) (Q969F8 whole entry, looked up): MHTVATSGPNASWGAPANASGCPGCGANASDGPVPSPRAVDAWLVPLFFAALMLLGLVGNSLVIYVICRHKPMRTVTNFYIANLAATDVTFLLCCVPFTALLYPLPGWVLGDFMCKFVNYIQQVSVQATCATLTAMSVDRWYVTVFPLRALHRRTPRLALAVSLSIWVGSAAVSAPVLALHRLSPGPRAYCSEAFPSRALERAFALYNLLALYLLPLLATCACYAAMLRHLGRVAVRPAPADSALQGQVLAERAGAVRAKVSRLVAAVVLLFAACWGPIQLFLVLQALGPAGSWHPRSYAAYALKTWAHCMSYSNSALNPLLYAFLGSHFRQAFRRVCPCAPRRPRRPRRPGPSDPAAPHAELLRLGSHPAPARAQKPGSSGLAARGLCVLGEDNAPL

O=C(O)O
inactive: activity change [1] 1.69% [at 5.22 µM, stronger effect = higher value] | activation [2] 0.0823% [at 6.97 µM] | activation [3] -0.66% [at 5.23 µM] | activation [4] -14.9% [at 5.99 µM] | activation [5] -6.42% [at 5.99 µM] | activity change, negative = cytotoxicity [6] -18.2% [at 5.99 µM] | activation [7] -4.58% [at 5.99 µM] | activity, negative = inhibition [8] 11.9% [at 5.62 µM] | activation [9] -3.03% [at 7.02 µM] | activity, negative = inhibition [10] -13.8% [at 5.58 µM] | activation [11] -0.0976% [at 6.97 µM] | activity change, negative = inhibition [12] -6.17% [at 8.39 µM] | activity change, negative = inhibition [13] -4.62% [at 8.39 µM] | activation [14] -1.72% [at 8.39 µM] | activity change, negative = inhibition [15] 0.0808% [at 8.38 µM]

COC(C)CCO (configuration not stated)
inactive: Potency [1] | Potency [2] | Potency [3] | Potency [4] | Potency [5] | Potency [6] | Potency [16] | Potency [17] | Potency [7] | Potency [8] | Potency [9] | Potency [10] | Potency [11] | Potency [18] | Potency [12] | Potency [13] | Potency [19] | Potency [14] | Potency [15]

NC1(c2ccc(-c3nc4ccn5c(=O)[nH]nc5c4cc3-c3ccccc3)cc2)CCC1
active: Potency [9] 26.8 µM | Potency [10] 2.9 µM
inactive: Potency [1] | Potency [2] | Potency [3] | Potency [4] | Potency [5] | Potency [6] | Potency [16] | Potency [17] | Potency [7] | Potency [8] | Potency [13] | Potency [14] | Potency [15]

O=CC=C(c1ccccc1)c1ccccc1
inactive: Potency [1] | Potency [2] | Potency [3] | Potency [4] | Potency [5] | Potency [17] | Potency [9] | Potency [10] | Potency [11] | Potency [13] | Potency [19] | Potency [14]
active: Potency [8] 42.4 µM | Potency [12] 24.5 µM

CCCCNC(=S)NCCCC
inactive: Potency [1] | Potency [2] | Potency [3] | Potency [4] | Potency [5] | Potency [6] | Potency [16] | Potency [17] | Potency [7] | Potency [8] | Potency [9] | Potency [10] | Potency [11] | Potency [18] | Potency [13] | Potency [19] | Potency [14] | Potency [15]

[O-][n+]1ccccc1SSc1cccc[n+]1[O-]
inactive: activity change [1] 17.2% [at 11.8 µM, stronger effect = higher value] | activation [2] 1.71% [at 15.8 µM] | activation [4] -14.9% [at 13.5 µM] | activation [5] -12.8% [at 13.6 µM] | activity change, negative = cytotoxicity [17] 8.83% [at 13.5 µM] | activity, negative = inhibition [10] 9.35% [at 12.6 µM] | activation [11] 14.1% [at 15.8 µM] | activation [18] -1.24% [at 19 µM] | activity change, negative = inhibition [13] 11.4% [at 19 µM] | activation [19] 17.9% [at 19 µM] | activity change, negative = inhibition [15] -21.1% [at 18.9 µM]
active: Potency [3] 4.65 µM | Potency [16] 0.547 µM | Potency [9] 9.28 µM

Cc1c[nH]c(=O)[nH]c1=O
inactive: Potency [1] | Potency [2] | Potency [3] | Potency [4] | Potency [5] | Potency [6] | Potency [17] | Potency [7] | Potency [8] | Potency [9] | Potency [10] | Potency [11] | Potency [18] | Potency [12] | Potency [13] | Potency [14] | Potency [15]
